According to PubChem BioAssay AID652025 (National Center for Advancing Translational Sciences (NCATS), 2013):
Where “and” joins values, the source holds several entries; their conditions need not be identical. Equal entries are not always repeated. In all, about 360,000 compounds went through this assay and about 240 (0.067%) were called active. No stated cut-off is given here; in the data, active means activation above about 50%; inconclusive means mostly about 30% to 49%; inactive means weaker than that. This excerpt belongs to a sample that is enriched for actives.

Test: qHTS of IL-2 Activators; further: 0% is about no effect
Conditions: IL-2 activation reporter assay, cell-based qHTS; hits give high values; in transgenic mouse T cells; stimulated with anti-CD3/CD4/CD28 beads
From the text: The adaptive immune response against any infectious agent begins with the activation of an antigen specific T cell. This relatively rare and inert ("naive") T cell undergoes a massive proliferative expansion and differentiation process to generate sufficient number of potent pathogen-specific effector T cells. The effector T cells fight the infection by making cytokines and helping other cells to become fully armed as well. If any naive T cell has antigen receptors (TCRs) that can be activated by self peptides, then a variety of regulatory mechanisms kick in to prevent this cell from performing to its full potential. These processes collectively constitute the phenomenon of immunological tolerance and their failure leads to autoimmunity. One arm of tolerance involves generation of biochemical negative feedback downstream of the TCR (tuning). This is especially relevant to self antigens present in the body over long periods of time (chronic), which form the bulk of our proteome. The negative feedback serves to tune the TCR signaling, such that the ambient antigenic stimulation is nullified intracellularly. Unfortunately, this critical machinery serves as a target for chronic viral, bacterial and parasitic infections (as well as tumors), which can evade a robust immune response, simply by allowing T cells to tune down their signaling to pathogen or malignancy derived antigens. As such, disrupting the tuning in such cases would allow the tolerant T cell to function again and deliver a robust effector response.
If a therapeutic can restore responsiveness to the tuned down T cell, even for a short time, they could combat the pathogen without any additional immunization. To that end, we have developed a sensitive HTS T cell based assay based on IL-2. This assay will be screened against the Molecular Libraries Small Molecule Repository (MLSMR) to find small molecules that could elicit this response.
NIH Chemical Genomics Center [NCGC]
NIH Molecular Libraries Probe Centers Network [MLPCN]
Assay Submitter (PI): Ron Schwartz, NIAID
4 microL (750 cells/well) of unstimulated transgenic mouse T cells (columns 1-3,5-48) are dispensed into Aurora LoBase, black clear-bottom 1536-well assay plates; column 4 receives an identical concentration of transgenic memory T cells as a non-tolerant control. Compounds are then transferred via Kalypsys pin tool equipped with 1536-pin array (10 nL slotted pins, V&P Scientific, San Diego, CA). Following addition of compound and a 60 minute incubation, 1 microL of bead stimulation solution ((0.04 micron Fluospheres (Life technologies, CA) coated with 10ug/ml each anti-CD3 and anti-CD4 (clones 2C11 and GK1.5, BD Biosciences, CA) and mixed with 1ug/ml anti-CD28 (clone PV-1, BD biosciences, CA)). columns 2-48) is added to stimulate the IL-2 response pathway; media is instead added to column 1 as an unstimulated control, while PMA/ionomycin (Sigma Aldrich, MO) is added to column 3 as a control for IL-2 tolerance bypass. The plates are then incubated at 37 degrees C for 18 hours. EGFP and DsRed signal are then detected using an Acumen eX3 Explorer fluorescent plate cytometer. All cells are dispensed in cell media containing EHAA (Quality Biologicals, MD), RPMI (Quality Biologicals, MD), Glutamine (Life Technologies, CA), Penicillin/Streptomycin (Quality Biologicals, MD), 2-ME (Sigma Aldrich, MO) and 10% FBS (Gemini Bioproducts, CA) .

activation, inactive:
Cc1c(NC(=O)CSCc2ccccc2)cccc1C(=O)O 3.04%, CCC(=O)c1ccc(OCC(O)Cn2nc(C)c(C(C)=O)c2C)cc1 (stereo not drawn) -0.63%, CCCc1nc(SCC(=O)Nc2ccc(S(=O)(=O)N(C)C)cc2)c2ccccc2n1 -0.583%, O=C(NCc1ccccc1Cl)c1csc([C@@H]2O[C@H](CO)[C@@H](O)[C@H]2O)n1 0.0054%, CC(C)C[C@@H](N)c1nnc(SCC(=O)c2ccc(Cl)cc2)o1 0.422%, CC1=NN(C(C)C)C(=O)C1 -0.959%, O=C1/C(=C\c2cccnc2)CN(Cc2ccccc2)C/C1=C\c1cccnc1 -0.836%, O=C(C[n+]1ccc2c(c1)nnn2-c1ccccc1)c1ccc(Cl)cc1 -1.14%, O=C(CCN1C(=O)c2ccccc2C1=O)NNC(=O)c1ccc(Cl)cc1Cl 0.499%, O=C(CSc1ccsc1[N+](=O)[O-])N1CCCCC1 -0.638%, [O-][n+]1c2c(nn1-c1ccc(Cl)c(Cl)c1)-c1nonc1CC2 0.19%, COc1cccc(N2CCN(CC(=O)Nc3ccnn3C3CCCC3)CC2)c1 0.356%, Cc1ccc(C)c(NS(=O)(=O)c2cc(Br)cnc2N)c1 -0.259%, O=c1c(-c2ccc(Cl)cc2)[n+]([O-])c2ccccc2n1OCc1nc2ccccc2[nH]1 -0.455%, Cn1cnc(S(=O)(=O)Nc2ccc3c(c2)OCCO3)c1 0.511%, O=S1(=O)C=C(SCCN2CCCC2)c2ccccc21 5.28%, CC(=O)N1CC[n+]2c(-c3ccc([N+](=O)[O-])cc3)csc21 -2.73%, O=C(CSc1nc(Nc2ccccc2)nc(N2CCOCC2)n1)Nc1cc(Cl)ccc1O -3.68%, COc1ccc(S(=O)(=O)Nc2cccc3c2O[C@H](CN(C)S(=O)(=O)c2ccc(OC)cc2)[C@@H](C)CN([C@H](C)CO)C3=O)cc1 -0.577%, Cc1cc(Br)ccc1SCC(=O)OCC(=O)NCc1ccc2c(c1)OCO2 -3.89%, C[C@]12C=CC(=O)C=C1CC[C@@H]1[C@@H]2C(=O)C[C@@]2(C)[C@H]1CC[C@]2(O)C(=O)CO 0.342% and -0.368%, CCCn1c(C(Cc2ccccc2)NC(=O)COC)nc2ccccc21 (stereo not drawn) 0.549%, CCOC(=O)C1C(=O)OC2(CCCC2)C1C(=O)OCC (stereo not drawn) -0.195%, O=C(Nc1ccc(F)c(Cl)c1)C1CCN(S(=O)(=O)c2cccnc2)CC1 -4.67%, Cc1cc([N+](=O)[O-])nn1CCCC(=O)Nc1cccnc1Cl -0.291%, CCOC(=O)c1cn[nH]c1NC(=S)Nc1ccccc1 -3.84%, CC(=O)NC12CC3CC(C1)CC(C(=O)N1CCN(C(=O)c4ccco4)CC1)(C3)C2 2.63%, C=CCOC(=O)C1=C[C@H](c2ccc(Br)cc2)C[C@H](OCCCCO)O1 0.356%, CCOCCCN(C)C1CCN(C(=O)c2oc3ccccc3c2NC(=O)Cc2cccc([N+](=O)[O-])c2)CC1 -1.43%, CC1=C(C(=O)N2CCOCC2)CC(CC(=O)NCCN2CCOCC2)C(=O)N1CCC1=CCCCC1 (stereo not drawn) 2.16%, CCCc1cc(=O)[nH]c(SCc2cc(=O)oc3c(C)c(C)ccc23)n1 -0.327%, CC(=O)Nc1ccc(C(=O)Nc2cc(S(=O)(=O)N3CCOCC3)ccc2N2CCOCC2)cc1 -2.32%, O=C(NNC(=S)NC1CC2CCC1C2)c1ccc(Cl)cc1 (stereo not drawn) -0.932%, CC(C)(C)NC(=O)C(c1ccc(Cl)cc1)N(CCO)C(=O)c1snc(C(N)=O)c1N (stereo not drawn) 0.402%, CCCS(=O)(=O)N1CCN=C1SCc1cccc(F)c1 1.16%, CCOC(=O)N1CCN(C(=O)c2ccccc2SCC(=O)NCC2CCCCC2)CC1 -1.16%, Cc1cccc(NC(=S)N2CCCC(c3nc4ccccc4[nH]3)C2)c1 (stereo not drawn) -0.267%, COC(C[C@@H](O)C[C@H](O)[C@H](C)OCc1ccccc1)OC 2.56%, Nn1cnnc1N/N=C/c1cc([N+](=O)[O-])c(Cl)cc1Cl -0.276%, O=C1C[C@@H]2c3c(cccc3CN1Cc1ccccc1)C[C@@H](O)[C@H]2O 0.126%, CC(C)(C)OC(=O)Nc1ccc([C@@H](NC(=O)OC(C)(C)C)C(=O)OC(C)(C)C)cc1 1.22%, c1csc(CN2CCN(Cc3cccs3)C2c2cccs2)c1 0.339%, COc1ccc(N2CCN(C3CCCCC3NS(=O)(=O)c3ccccc3)CC2)cc1 (stereo not drawn) -5.42%, Cn1cccc1C1(C(F)(F)F)NCCNC1=O (stereo not drawn) -1.5%, Cc1cc(NC(=O)c2cc(-c3cccs3)on2)nn1Cc1ccc(Cl)cc1 0.242%, CO[C@@H]1CN(C)C(=O)c2cc(NC(=O)Nc3cc(F)ccc3F)ccc2OC[C@H](C)N(C(=O)c2ccccn2)C[C@@H]1C -0.0824%, CCCCN=C1C([N+](=O)[O-])=CC=C2C1=NC1(CCCCC1)N2O -0.493%, Cc1ccccc1OC(=O)Cn1c(C(F)(F)F)nc2ccccc21 0.516%, Cc1cc(C)n(CCNC(=O)CC2C(=O)NCCN2Cc2ccc(C)o2)n1 (stereo not drawn) -0.111%, Cc1c2cn[nH]c(=O)c2c(C)n1Cc1ccc(F)cc1 -0.791%, CCOC(=O)N1CCN(C(c2ccnc3ccccc23)c2nnnn2-c2c(C)cccc2C)CC1 (stereo not drawn) -1.14%, NC(=O)COC(=O)c1ccc2c(c1)C(=O)N(Cc1ccco1)C2=O -0.0741%, CON(C)S(=O)(=O)c1ccc2c(c1)NC(=O)C1CCCN21 (stereo not drawn) -2.38%, COc1ccc(NC(=O)/C(N=Nc2cccc(S(=O)(=O)Nc3ccc(SC(F)F)cc3)c2)=C(\C)O)cc1 0.0635%, CC1=C(C(=O)OC2CCCCC2)C(c2ccccc2F)NC(=O)N1 (stereo not drawn) -8.28%, Cc1cccc(C(=O)O)c1[N+](=O)[O-] -0.181%

activation, active:
O=C(Cc1nc2ccccc2[nH]c1=O)c1ccc(Cl)cc1 60.1%, Cc1cccc(N=Nc2c(O)[nH]c3ccc(F)cc23)c1 137%
